Luciferase inh: Photinus pyralis luciferase inhibition; P08659; purified P. pyralis luciferase, luminescence, biochemical; Potency, µM (doses to about 115 µM), usual class: inhibitors; 76,000 tested, 2.5% active; AID 1347043; also: nearly all actives have a fitted effect of over 65% in size
Target sequence (P08659 whole entry, looked up): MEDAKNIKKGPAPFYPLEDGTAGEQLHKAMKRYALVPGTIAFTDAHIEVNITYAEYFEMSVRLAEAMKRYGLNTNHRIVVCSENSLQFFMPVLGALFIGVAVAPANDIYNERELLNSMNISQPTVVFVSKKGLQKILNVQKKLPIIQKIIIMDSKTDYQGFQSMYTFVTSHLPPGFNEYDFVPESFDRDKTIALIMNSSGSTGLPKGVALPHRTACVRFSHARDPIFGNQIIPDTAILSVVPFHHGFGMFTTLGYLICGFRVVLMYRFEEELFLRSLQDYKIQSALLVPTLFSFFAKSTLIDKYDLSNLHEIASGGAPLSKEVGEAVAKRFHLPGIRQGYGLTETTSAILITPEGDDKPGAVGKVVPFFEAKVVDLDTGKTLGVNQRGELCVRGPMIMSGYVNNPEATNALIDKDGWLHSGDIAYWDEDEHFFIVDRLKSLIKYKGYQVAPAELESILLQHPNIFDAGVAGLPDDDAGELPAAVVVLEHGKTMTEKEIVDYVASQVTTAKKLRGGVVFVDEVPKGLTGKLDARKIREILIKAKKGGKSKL
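Luminescence read by CCD imager after adding enzyme (10nM final) to wells holding compound, titrated in qHTS. Substrates 10uM each D-luciferin and ATP; buffer 50mM Tris acetate pH 7.5, 10mM Mg acetate, Tween-20, BSA.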
HEK cytotox: cytotoxic compounds in HEK 293 cells. Potency, µM (doses to about 115 µM), actives largely listed as inhibitors. 94,000 tested, 6.6% active. HEK 293 viability, ATP luminescence (CellTiter-Glo), 48-72 h; also: nearly all actives have a fitted effect of over 60% in size
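ATP-coupled CellTiter-Glo luminescence served as viability read-out, recorded 10 min after reagent addition at room temperature. HEK 293 cells, 250 cells/well, had been incubated with pintool-transferred compound for 48 or 72 hr at 37 degree Celsius.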
3T3 cytotox: cytotoxic compounds in NIH 3T3 cells; Potency, µM (highest dose often 96.7 µM), actives largely listed as inhibitors; NIH 3T3 viability, CellTiter-Glo ATP luminescence, 48-72 h; 94,000 tested, 4.3% active; also: nearly all actives have a fitted effect of over 55% in size
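Mouse fibroblast NIH 3T3 cells, 400 per well, received compound via pintool and were incubated for 48 or 72 hr prior to CellTiter-Glo ATP luminescence measurement.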
GPT2 inhibitor: inhibitors of human GPT2 alanine aminotransferase. 100,000 tested, 0.25% active. Recombinant GPT2, coupled pyruvate oxidase/HRP Amplex Red fluorescence. AID 1671188. Potency, µM (series often up to 57.7 µM), most hits filed as inhibitors. Q8TD30; also: nearly all actives have a fitted effect of over 60% in size
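GPT2 10ng/uL, a-KG 250uM, L-Ala 2mM, HEPES pH7.5 + 0.0001% Tween; 30 min RT. Then Amplex mix (PO/HRP/ThPP), 30 min RT dark, fluorescence. AOA 50uM used as positive control.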
hNpr1 antagonist: antagonists of human natriuretic peptide receptor Npr1; P16066; HEK293 hNpr1 GloSensor cGMP, ANP-stimulated luminescence; Potency, µM (doses to about 46.3 µM), hits mostly inhibitors; 76,000 tested, 1.6% active; AID 1347048; calls by dose curve; also: nearly all actives have a fitted effect of over 60% in size
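Compound pre-incubated 30 min at room temperature on GloSensor-loaded HEK293 cells stably carrying hNpr1 and the pGS-40F cGMP biosensor. Stimulation uses hNppA at 0.1 nM final; luminescence is taken at baseline and 20 min post-agonist.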
Of the large screens only hits and unclear results are named; the others gave an inactive call. Sampled rows, rich in hits. Any-hit rate of the full collection: about 10%. Unless noted, calls follow the shape of the dose curve; as a rule, active = well fitted curve in the direction sought with a large enough effect; inconclusive = small, poorly fitted or top-dose-only effect, or another doubt; inactive = no such curve, though single readings can be large; an effect the other way counts as inactive or inconclusive.

CCOC(=O)[C@H]1CN(C(=O)CC2CCCC2)[C@]2(C)C(=O)Nc3ccccc3[C@H]12	HEK cytotox inconclusive, 3T3 cytotox inconclusive (no result: Luciferase inh, hNpr1 antagonist)
Cc1ccc(Cn2nc(C(=O)N[C@@H]3C(C)(C)[C@@H]4CC[C@@]3(C)C4)cc2-c2ccc(Cl)c(C)c2)cc1	none (no result: Luciferase inh, HEK cytotox, 3T3 cytotox, hNpr1 antagonist)
CCCCOC(=O)N1C[C@H](C(=O)OCC)[C@H]2c3ccccc3N(CC3CC3)C(=O)[C@]21C	HEK cytotox inconclusive, 3T3 cytotox inconclusive (no result: Luciferase inh, hNpr1 antagonist)
CCC(CC)c1cc([C@H]2CN3CC[C@H]2C[C@@H]3CNC(=O)c2ccc(C)cc2)nc(-c2ccncc2)n1	HEK cytotox 45µM, 3T3 cytotox inconclusive, GPT2 inhibitor inconclusive
C=C[C@H]1CN2CC[C@H]1C[C@@H]2CNC(=O)c1ccc(N(C)C)cc1	HEK cytotox inconclusive
CC[C@H]1CN2CC[C@H]1C[C@@H]2CNC(=O)Nc1ccc(Oc2ccccc2)cc1	HEK cytotox 25µM, 3T3 cytotox 28µM, GPT2 inhibitor inconclusive
COC1CC(O[C@H]2CC[C@]3(C=O)C4CC[C@]5(C)[C@@H](C6=CC(=O)OC6)CC[C@]5(O)[C@@H]4CC[C@@H]3C2)OC(C)C1O[C@@H]1O[C@H](CO)[C@@H](O[C@@H]2O[C@H](CO)[C@@H](O)[C@H](O)[C@H]2O)[C@H](O)[C@H]1O (stereo partly specified)	none (no result: Luciferase inh, HEK cytotox, 3T3 cytotox, hNpr1 antagonist)
COc1cc2c(cc1Oc1ccccc1)NC(=O)C21CCN(C(=O)C(C)C)CC1	HEK cytotox inconclusive
COc1cc2c(cc1Oc1ccccc1)NC(=O)C21CCN(CC2CC2)CC1	HEK cytotox inconclusive, 3T3 cytotox 45µM
C=C[C@H]1CN2CC[C@H]1C[C@@H]2CNCc1ccc(SC)cc1	HEK cytotox 89µM, 3T3 cytotox inconclusive
COc1ccc(-c2cc([C@H]3CN4CC[C@H]3C[C@@H]4CNC(=O)NCc3ccccc3)n(C)n2)cc1	HEK cytotox inconclusive, 3T3 cytotox inconclusive
CCC(CC)c1cc([C@H]2CN3CC[C@H]2C[C@@H]3CNC(=O)c2ccc(N(C)C)cc2)nc(-c2ccncc2)n1	HEK cytotox 20µM, 3T3 cytotox inconclusive
Cc1nc(-c2ccccc2)cc([C@H]2CN3CC[C@H]2C[C@@H]3CNS(=O)(=O)Cc2ccccc2)n1	HEK cytotox 79µM, 3T3 cytotox 79µM
Cn1nc(-c2ccc3ccccc3c2)cc1[C@H]1CN2CC[C@H]1C[C@@H]2CNC(=O)COc1ccccc1	HEK cytotox 25µM, 3T3 cytotox 28µM
CC(=O)OC1CC(O)C2(C)C(CC(OC(C)=O)C3(C)C2CCC2(C)C(c4ccoc4)C(=O)C4OC423)C1(C)C (stereo unspecified)	none (no result: Luciferase inh, HEK cytotox, 3T3 cytotox, hNpr1 antagonist)
CC[C@H]1CN2CC[C@H]1C[C@@H]2CNC(=S)Nc1ccc(C)cc1Br	HEK cytotox inconclusive, 3T3 cytotox 45µM
CCC(CC)c1cc([C@H]2CN3CC[C@H]2C[C@@H]3CNC2CCN(C(C)=O)CC2)nc(-c2ccncc2)n1	HEK cytotox 79µM, 3T3 cytotox inconclusive
COC1CC(O[C@H]2CC[C@]3(C)C4CC[C@]5(C)[C@@H](C6=CC(=O)OC6)[C@@H](OC(C)=O)C[C@]5(O)C4CC[C@@H]3C2)OC(C)C1O[C@@H]1O[C@H](CO)[C@@H](O)[C@H](O)[C@H]1O (stereo partly specified)	none (no result: Luciferase inh, HEK cytotox, 3T3 cytotox, hNpr1 antagonist)
CN1C(=O)C(Cc2ccc3ccccc3c2)N=C(c2ccc(O)cc2)c2cc(Cl)ccc21 (stereo unspecified)	none (no result: Luciferase inh, HEK cytotox, 3T3 cytotox, hNpr1 antagonist)
Cn1nc(-c2ccccc2)cc1[C@H]1CN2CC[C@H]1C[C@@H]2CNC(=O)c1cccs1	HEK cytotox inconclusive, 3T3 cytotox inconclusive
CN1C2CCC1CC(OC(=O)N1Cc3ccccc3NC1=O)C2 (stereo unspecified)	none (no result: Luciferase inh, HEK cytotox, 3T3 cytotox, hNpr1 antagonist)
COc1cc2c(cc1Oc1cccc(N(C)C)c1)NC(=O)C21CCN(CC2CC2)CC1	HEK cytotox inconclusive, 3T3 cytotox 79µM, hNpr1 antagonist inconclusive
COc1cc2c(cc1Oc1cccc(N(C)C)c1)NC(=O)C21CCN(c2ncccn2)CC1	HEK cytotox inconclusive, 3T3 cytotox inconclusive, hNpr1 antagonist inconclusive
CCC(CC)c1cc([C@H]2CN3CC[C@H]2C[C@@H]3CNC(=O)c2ccco2)nc(-c2ccncc2)n1	none
CCC(CC)c1cc([C@H]2CN3CC[C@H]2C[C@@H]3COC(=O)Nc2ccccc2)nc(-c2ccncc2)n1	GPT2 inhibitor inconclusive
COc1ccc(CNC[C@H]2C[C@@H]3CCN2C[C@@H]3c2cc(C3CCCCC3)nn2C)cc1	HEK cytotox 32µM, 3T3 cytotox 28µM
Cn1nc(-c2ccc3ccccc3c2)cc1[C@H]1CN2CC[C@H]1C[C@@H]2CNS(=O)(=O)c1ccccc1	Luciferase inh inconclusive, HEK cytotox 25µM, 3T3 cytotox inconclusive
CCC(CC)c1cc([C@H]2CN3CC[C@H]2C[C@@H]3CNC(=O)Nc2cccc(C#N)c2)nc(-c2ccncc2)n1	HEK cytotox inconclusive, 3T3 cytotox 79µM
CCOC(=O)[C@H]1CN([S+](=O)([O-])c2cccs2)[C@]2(C)C(=O)N(CC3CC3)c3ccccc3[C@H]12	HEK cytotox inconclusive, 3T3 cytotox inconclusive (no result: Luciferase inh, hNpr1 antagonist)
NCC(O)c1cc(O)c(O)cc1F (stereo unspecified)	GPT2 inhibitor 10µM (no result: Luciferase inh, HEK cytotox, 3T3 cytotox, hNpr1 antagonist)
CCC(CC)c1cc([C@H]2CN3CC[C@H]2C[C@@H]3CNC(=O)Cc2cccs2)nc(-c2ccncc2)n1	HEK cytotox 40µM, 3T3 cytotox 28µM, hNpr1 antagonist inconclusive
COc1ccc(CNC[C@H]2C[C@@H]3CCN2C[C@@H]3c2cc(-c3ccc4ccccc4c3)nn2C)cc1	HEK cytotox inconclusive, 3T3 cytotox 25µM
Cc1nc(-c2ccccc2)cc([C@H]2CN3CC[C@H]2C[C@@H]3CNC(=O)c2cccs2)n1	HEK cytotox 71µM, 3T3 cytotox inconclusive
CCC(CC)c1cc([C@H]2CN3CC[C@H]2C[C@@H]3CNC(=O)c2cccs2)nc(-c2ccncc2)n1	HEK cytotox inconclusive, 3T3 cytotox 22µM, hNpr1 antagonist inconclusive
COc1ccc(NC(=O)NC[C@H]2C[C@@H]3CCN2C[C@@H]3CN2CCN(c3ccccc3OC)CC2)cc1	HEK cytotox 89µM, 3T3 cytotox inconclusive
Cc1cccc(NC(=O)N[C@H]2CN(C)c3ccccc3C(c3ccccc3)=N2)c1	none (no result: Luciferase inh, HEK cytotox, 3T3 cytotox, hNpr1 antagonist)
COc1ccc(OC)c(S(=O)(=O)NC[C@H]2C[C@@H]3CCN2C[C@@H]3c2cc(-c3ccc4ccccc4c3)nn2C)c1	HEK cytotox inconclusive, 3T3 cytotox inconclusive
CCCCCn1cc(C(=O)c2cccc3ccccc23)c2ccccc21	none (no result: Luciferase inh, HEK cytotox, 3T3 cytotox, hNpr1 antagonist)
CC[C@H]1CN2CC[C@H]1C[C@@H]2CNC(=O)Nc1ccccc1	none
CC(C)[C@H]1C(=O)N[C@H](CO)Cc2c[nH]c3cccc(c23)N1C	GPT2 inhibitor 15µM (no result: Luciferase inh, HEK cytotox, 3T3 cytotox, hNpr1 antagonist)
CCC(CC)c1cc([C@H]2CN3CC[C@H]2C[C@@H]3CO)nc(-c2ccncc2)n1	HEK cytotox 112µM, 3T3 cytotox 112µM
